The supplement of paper PMC11417369
Whole data set: some 25,000 sequences, median “ln(normalized median fluorescence intensity)” near 7.1, cut for the highest 2% near 10. For the sample, the highest values were picked, then their nearest neighbours and some sequences at random.

tested on: PfSIP2 AP2 domain 1 (GST-tagged); assay: gcPBM binding intensity (ln(normalized median fluorescence intensity)); higher = stronger DNA binding
Procedure, shortened: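 Alexa488 anti-GST antibody, scanned at 488 nm, detected GST-tagged P. falciparum DNA-binding domains that had been expressed in E. coli and incubated for 1 h on an Agilent 4 × 180k array. The array carried primer-extended double-stranded 36-bp intergenic genomic probes and negative controls. Binding intensity is the highest Masliner-normalised natural-log median intensity across replicate spots of either orientation of each probe.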

Row | Sequence | gcPBM binding intensity (ln)
1 | ATATAAATACGGTGTGCACACACATAATATATATAT [CACACA_site2271] | 8.98
2 | TAGGTACATAAATTGGTGCAAAGTGTACATATATAT | 9.97
3 | AAAATAAAAAGAAAAAGAAAAAAGGGGGGGTAGGGG [CACACA_negctrl_site1048] | 7.86
4 | ATATGTAAAATATGGTGTACAATCAAATAAAAAAAA [XGTACX_site6270] | 7.16
5 | GTATGAAAAAAAATATGTACACATATATATTTGGTA [XGTACX_site6309] | 7.07
6 | AAAAAAAAAACACACACATGCACATCATATTATATA [TGCATGCA_site133] | 7.03
7 | TGTAATATATGTATTGCACACCTATAACCATTATTT [CACACA_site8422] | 7.17
8 | AGGTTATAAATAAATACACACATACAAAAATATGAC [CACACA_site4773] | 6.94
9 | TATATGTATGTTTGTGTGCACACATAAATATTATAT | 8.48
10 | TGCTTTTCTTTTTGCACACTTATGCATATATATATA [CACACA_site2583] | 9.5
11 | ATGTTATATATGTATTGTACGTATTTTGTATATTAT [XGTACX_site6607] | 7.4
12 | TTTTTTATTTTGTGCACACACATAAAAATATAAATA [CACACA_site6497] | 9.8
13 | TAGTTAACAAATAATGCACACAAATGGATAAAATTA [CACACA_site9240] | 7.83
14 | TAAAAAAAAACATATACACACAAAAACGTACACATA [CACACA_site1354] | 7.29
15 | CACACCCACCAACACACACACACACCCACCCATATA [CACACA_site366] | 7.11
16 | CATTTTATTTTCTTTGTGCACAAAAATATTTTTTCT | 8.78
17 | AAATATTTGTGTGGTTGTACTATAATGATAAAAATA [XGTACX_site7703] | 7.27
18 | TAACAATTAATAAAAGGTACACTTGAATATGCACCA [XGTACX_site2717] | 10.5
19 | AAAATTTCTTTTTTTTGTACATATATAATAATATAT [XGTACX_site7107] | 6.92
20 | TACAGTTCAATGAAGGTGCAATTAATATATAAAATA | 10.2
21 | GTAATAAGAATTATAGTGCAATGTAATACATTTATA | 7.97
22 | TTTATAATTTATATCACACACATATATATATAGTAA [CACACA_site8] | 7.05
23 | TGCACAAAATTATGCACACACCTAAAATTAATTTTT [CACACA_site5596] | 8.28
24 | ATATATATTAATTTTGTGCACAAATGGAAATGTTTG [GTGCAC_site9971] | 8.34
25 | TACATACATATATTATGTACATATTTTATTTTTATT [XGTACX_site1642] | 7.08
26 | AAATATTTTTAGAGTGCATGTAATAAAAATATAATG [TGCATGCA_site19] | 10.1

Row | Sequence | gcPBM binding intensity (ln)
27 | TAATATATTATAAACACATGCACATTAATAATAACT [TGCATGCA_site708] | 9.16
28 | TATATAAAAAATAGGTGGTCAACTTAAATATTTTAT [XGTACX_site4495] | 7.16
29 | TAGAATGTATGTAGTGCACACCTCTATAATATATTA [CACACA_site1873] | 10.7
30 | ATTCTATAGAAACACACACACATGCATGCACCTATA [CACACA_site107] | 11.7
31 | ATAATTAAAAATAATATATATATAATATGATATTAT [GTGCAC_negctrl_site194] | 6.94
32 | TACAGATACGGACACACACACACACCCAGACAAAAA [CACACA_site4432] | 7.54
33 | ATAATATTCGAGTGTGCACACAAACATACATATATA [CACACA_site3396] | 8.79
34 | AGAAATGAAATATACACACATACATATATACATATA [CACACA_site4033] | 7.21
35 | TATTTTTTTACATATTGTACATAATATAAAACTTAC [XGTACX_site8273] | 7.17
36 | AATAAAAATAATATAGTGCATAATATAAGGAAAAAA | 9.36
37 | TTGTATATTTTATGTACACACAATAAGTTAATATAA [CACACA_site4655] | 7.29
38 | AAAATTAATATCTTGGTGCATTTTTTAATATTATTA [GTGCAC_site9638] | 10
39 | GTAAGAAAGAAAGGAAGTACGTAAGAAAGTAAGAAC [XGTACX_site1239] | 7.27
40 | TTGATTTCATTTTAAGTGCATAACTAATATTATATA [GTGCAC_site9713] | 8.07
41 | ATGAGTGCACAAATATATATATATATATATATATAT [CACACA_negctrl_site404] | 11.6
42 | TTTTGTAATGTGAATATTTGTATATTATTTGTATAT [CACACA_negctrl_site1677] | 7.03
43 | GTCAAATTTTTGTGCACACATATATAGTTATTATTA [CACACA_site2241] | 10
44 | TTTTAAAAAAATAAAAAATAATAAAAAAAATAAAAA [CACACA_negctrl_site1693] | 6.76
45 | TTTATTTTGTTTATGGTGCATTTTATGTAAATATAT | 10.8
46 | ACATATATATATTTATATATATATATATATATGTGA [CACACA_negctrl_site613] | 7.44
47 | TGGCACTAAAAAAATAAACACACAGATTTATATAAT [CACACA_site8386] | 6.8
48 | TTTTTCATATGACACACACACAAAAATAATGTGGAA [CACACA_site7692] | 6.99
49 | TTTATTTTTAACAGTGCACACATAACTTAATTATAT [CACACA_site8681] | 10.5
50 | TCTGTATATTTCGCGCGTACGAACAAATTGATAATT [XGTACX_site7965] | 7.11
51 | TACAAATATATATGCACACACATATACATACAGATA [CACACA_site5238] | 7.27
52 | ATCACAAAATGGAATGTTCTATGATATATATGTATA [XGTACX_negctrl_site460] | 7.02
